In PubChem BioAssay (NCATS):
Results filed as inconclusive are left out. Entries that show only a call come without a potency. The source made the active and inactive calls. Calls follow the shape of the dose curve; as a rule, active = well fitted cell-killing curve with a large enough effect; inconclusive = small, poorly fitted or top-dose-only effect; inactive = flat fitted curve, though single readings scatter.

experiment: Quantitative highthroughput screen to assess conditional lethalithy of P12 Ichikawa cells grown in RPMI1640 with dialyzed fetal bovine serum (RPMI+ds) (AID 1963880); conditions: ATP luminescence, 48 h; Potency: P12-Ichikawa viability; series mostly up to 45.8 µM; also: nearly all actives have a fitted effect of over 35% in size
From the text: Assay Provider: Jason Cantor Ph.D.
Department of Biochemistry
University of Wisconsin-Madison, Madison, WI, USA
Chemical screening studies have identified drug sensitivities across hundreds of cancer cell lines but most putative therapeutics fail to translate. Discovery and development of drug candidates in models that more accurately reflect nutrient levels in human blood is a major challenge. Here we performed high-throughput screens in conventional versus Human Plasma-Like Medium (HPLM) to identify compounds that were "missed" when screening using the artificial culture condition. Sets of conditional anticancer compounds spanned phases of clinical development and included non-oncology drugs were assessed. […] We also traced conditional phenotypes for several chemotherapeutics to availability of HPLM-specific metabolites and confirmed others for compounds whose reported targets are encoded by nonessential genes. Our findings establish generalizable strategies for exploiting conditional lethality in HPLM to reveal therapeutic candidates and mechanisms of action in cancer cells.
Described herein are the results of each viability screens against three cell lines: NOMO1 (an acute myeloid leukemia cell line); P12-Ichikawa (a T-cell acute lymphoblastic leukemia); and SEM (a B-cell ALL). Each assay was screened using 3 different cell culture media: homemade human plasma-Like medium with 10% dialyzed fetal bovine serum (HPLM+ds); RPMI1640 with 10% untreated FBS and 5mM glucose (RPMI+s); and RPMI1640 with 10% dialyzed fetal bovine serum and 5 mM glucose (RPMI+ds).
PROTOCOL TABLE (as described by Inglese J, Shamu CE and Guy RK. 2007)
SEQUENCE No. (e.g., 1, 2, 3, etc.); […] (e.g., Cells, Incubation, Reagent, etc.); VALUE and DESCRIPTION.
1; Cells; 5 uL; white, solid bottom 1536-well Greiner assay plate.
2; Compounds; 23 nL; Kalypsis pin tool (Wako USA) equipped with a 1536-well pin head to transfer to the assay plates.
3; Incubation; 48 hours; 37C incubation.
4; Reagent; 3 uL; CellTiter Glo (Promega).
5; Incubation; 5 min, room temperature
6; Detection; Luminescence, Viewlux PerkinElmer.
NOTES (numbers refer to Sequence numbers above)
1. Briefly, 5 ul of cell reagent was dispensed using a Multidrop Combi Dispenser. The NOMO1 and SEM cells were plated at 500 cells/well and the P12-Ichikawa line at 1000 cells/well.
2. After seeding the cells, 23 nL of MIPE 4.1 library compounds (in DMSO) were added to each plate using a Kalypsys 1536 Pintool dispenser. Bortezomib at final concentration of […] and DMSO were added to each plate as positive and negative controls respectively. For each screen, MIPE 4.1 compounds were added over an eleven-point concentration range […] in 3-fold dilutions.
3. Each plate was covered with a stainless steel gasketed lid to prevent evaporation and incubated for 48 hour at 37C, 95% relative humidity, and 5% CO2.
4-5. Three microliter CellTilter-GloTM luminescent substrate mix (Promega) reagent was added to the assay plate and incubated at room temperature for 5 min.
6. The luminescence signal was measured using a ViewLux (PerkinElmer) multiplate reader with a 2 second exposure time per plate. Data for each compound were normalized as percent viability such that measurements for DMSO and the empty well controls in each plate were defined as 100% and 0%, respectively.
Potency is read from the fitted curve at half-maximal effect.

Row | SMILES | Potency
1 | CN(C)c1cccc(-c2c3c(=O)n(-c4ccccc4Cl)[nH]c3cc(=O)n2C)c1 | 1170 nM (active)
2 | Cc1[nH]c(C=C2C(=O)Nc3ccc(S(=O)(=O)N(C)c4cccc(Cl)c4)cc32)c(C)c1C(=O)N1CCN(C)CC1 | 14800 nM (active)
3 | Nc1ccc(S(=O)(=O)Nc2ccnn2-c2ccccc2)cc1 | inactive
4 | CN(C)c1ccc(C2Nc3ccc4ccccc4c3C3=C2C(=O)CC(C)(C)C3)cc1Br (stereo not given) | inactive
5 | CC1(C)NC(=O)N(c2ccc([N+](=O)[O-])c(C(F)(F)F)c2)C1=O | inactive
6 | NC(=O)NN=Cc1ccc([N+](=O)[O-])o1 | inactive
7 | CC(=O)SC[C@@H](C)C(=O)N1CCC[C@H]1C(=O)N[C@@H](Cc1ccccc1)C(=O)O | inactive
8 | Cc1[nH]c2ccccc2c1CCNCc1ccc(C=CC(=O)NO)cc1 | 662 nM (active)
9 | CC(=O)N(C)C1(c2ccccc2)CCN(CCC[C@]2(c3ccc(Cl)c(Cl)c3)CCCN(C(=O)c3ccccc3)C2)CC1 | 2960 nM (active)
10 | CN1CCN(c2c(F)cc3c(=O)c(C(=O)O)cn4c3c2OCN4C)CC1 | inactive
11 | CCCCCOC(=O)Nc1nc(=O)n([C@@H]2O[C@H](C)[C@@H](O)C2O)cc1F (stereo not given in full) | inactive
12 | CCC(=C(CC)c1ccc(O)cc1)c1ccc(O)cc1 | inactive
13 | CCCN[C@H]1CCc2nc(N)sc2C1 | inactive
14 | Cc1cnc(NC(=O)C2=C(O)c3ccccc3S(=O)(=O)N2C)s1 | inactive
15 | CN1CCCN(C(=O)c2cccc(-c3ccc(C=C4C(=O)Nc5ccc(Cl)cc54)o3)c2)CC1 | 14800 nM (active)
16 | CC1(C)SCCN(S(=O)(=O)c2ccc(OCC#CCO)cc2)[C@@H]1C(=O)NO | inactive
17 | CC#CCn1c(N2CCC[C@@H](N)C2)nc2c1c(=O)n(Cc1nc(C)c3ccccc3n1)c(=O)n2C | inactive
18 | CC(=O)Oc1ccccc1C(=O)O | inactive
19 | CC1CNc2c(cccc2S(=O)(=O)N[C@@H](CCCN=C(N)N)C(=O)N2CC[C@@H](C)C[C@@H]2C(=O)O)C1 (stereo not given in full) | inactive
20 | Cc1nc2c(-c3cnc(N)nc3)nc(N3CCOCC3)nc2n1C(C)C | 23.4 nM (active)

Row | SMILES | Potency
21 | NC1CCC(Nc2nc(Nc3ccc(C(=O)N4CCCCC4)cc3)c3ncn(-c4cccc(F)c4)c3n2)CC1 (stereo not given) | inactive
22 | O=C(C[C@@H]1CC=CCCC(=O)O[C@H](c2ccccc2)CNC1=O)NCc1ccc(Cl)cc1 | inactive
23 | CC(C)c1ccc2c(c1)c(SC(C)(C)C)c(CC(C)(C)C(=O)O)n2Cc1ccc(Cl)cc1 | inactive
24 | Nc1nc(=S)c2[nH]cnc2[nH]1 | 14800 nM (active)
25 | C1=CCOCc2cc(ccc2OCCN2CCCC2)Nc2nccc(n2)-c2cccc(c2)OCC1 | 13200 nM (active)
26 | CC(C)n1c(C=C[C@H](O)C[C@H](O)CC(=O)O)c(-c2ccc(F)cc2)c2ccccc21 | 4690 nM (active)
27 | COc1ccc([C@@H]2CNC(=O)C2)cc1OC1CCCC1 | inactive
28 | Cc1cn(-c2cc(NC(=O)c3ccc(C)c(Nc4nccc(-c5cccnc5)n4)c3)cc(C(F)(F)F)c2)cn1 | 1050 nM (active)
29 | C[C@@H](CN1CC(=O)NC(=O)C1)N1CC(=O)NC(=O)C1 | 590 nM (active)
30 | CON=C(C(=O)N[C@@H]1C(=O)N2C(C(=O)O)=C(CSC(=O)c3ccco3)CS[C@H]12)c1csc(N)n1 | inactive
31 | CN(C)CCCC1(c2ccc(F)cc2)OCc2cc(C#N)ccc21 (stereo not given) | inactive
32 | CCOC(=O)N1CCN([N+]([O-])=NOc2ccc([N+](=O)[O-])cc2C#N)CC1 | 1050 nM (active)
33 | CC[C@H](NC(=O)[C@H](C)NC)C(=O)N1C[C@@H](O)C[C@H]1Cc1c(-c2[nH]c3cc(F)ccc3c2C[C@H]2C[C@H](O)CN2C(=O)[C@H](CC)NC(=O)[C@H](C)NC)[nH]c2cc(F)ccc12 | 2640 nM (active)
34 | CCCCNc1cc(C(=O)O)cc(S(N)(=O)=O)c1Oc1ccccc1 | inactive
35 | CN(C)c1ccc(C(=O)NCCCCCCC(=O)NO)cc1 | 1180 nM (active)
36 | N#Cc1cc(NC(=O)Nc2nnc(-c3ccncc3)s2)ccc1-c1cn[nH]c1 | inactive
37 | O=c1c(-c2ccc(O)cc2)coc2cc(OC3O[C@H](CO)[C@H](O)[C@H](O)[C@H]3O)cc(O)c12 (stereo not given in full) | inactive
38 | COc1cc2c(Nc3ccc(Cl)c(Cl)c3F)ncnc2cc1OCC1C[C@@H]2CN(C)C[C@@H]2C1 (stereo not given in full) | 23400 nM (active)
39 | CNS(=O)(=O)CCc1ccc2[nH]cc(C3CCN(C)CC3)c2c1 | inactive
40 | CCOC(=O)N1c2ccc(C(F)(F)F)cc2[C@@H](N(Cc2cc(C(F)(F)F)cc(C(F)(F)F)c2)C(=O)OC)C[C@H]1CC | inactive
